PubChem BioAssay (NCATS)
Inconclusive results are not listed. A call without a number means that no potency is given here. Activity calls are given as the source filed them. Unless noted, calls come from the whole dose curve; as a rule, active = well fitted curve in the direction sought with a large enough effect; inconclusive = small, poorly fitted or top-dose-only effect, or another doubt; inactive = no such curve, though single readings can be large; an effect the other way counts as inactive or inconclusive.

Tests used:
[1] = MultiTox-Fluor Cytotoxicity Assay - LYMP1-002 - Dead Cells (AID 960); details: LYMP1-002 lymphoblastoid cells, dead-cell protease fluorescence; series mostly up to 46.1 µM; note: nearly all actives have a fitted effect of over 60% in size; note: potency is the fitted concentration of half-maximal effect
In short: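 Human lymphoblastoid cells (LYMP1-002), 2500/well in complete medium, were exposed to compounds for 16 hr at 37 C. Dead-cell protease activity was read as bis-AAF-R110 fluorescence (Ex/Em 485/520), normalized to DMSO and 15 uM tetraoctylammonium bromide; AC50 from Hill fits.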

[2] = MultiTox-Fluor Cytotoxicity Assay - LYMP1-003 - Live Cells (AID 962); details: LYMP1-003 lymphoblastoid cells, MultiTox-Fluor live-cell protease fluorescence; series mostly up to 92.2 µM; note: potency is the fitted concentration of half-maximal effect
In short: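 LYMP1-003 human lymphoblastoid cells (2500/well) in complete medium were preincubated 5 hr at 37 C, then exposed to compounds for 16 hr at 37 C. Live-cell protease cleavage of GF-AFC read by fluorescence (Ex/Em 405/510); AC50 from Hill fits.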

[3] = Cell Viability - LYMP1-003 - Assay at 24 hr (AID 963); details: LYMP1-003 lymphoblastoid cell viability; series mostly up to 92.2 µM; note: potency is the fitted concentration of half-maximal effect
In short: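 Human lymphoblastoid LYMP1-003 cells (2500/well) were rested 5 hr at 37 C, then exposed to compounds in complete medium for 24 hr at 37 C. Cellular ATP was quantified by CellTiter-Glo luminescence, and AC50 values came from Hill fits of concentration-response data.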

[4] = Cell Viability - LYMP1-003 - Assay at 40 hr (AID 964); details: LYMP1-003 lymphoblastoid viability; series mostly up to 92.2 µM; note: nearly all actives have a fitted effect of over 60% in size; note: potency is the fitted concentration of half-maximal effect
In short: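 Human lymphoblastoid LYMP1-003 cells, 2500/well in complete medium, rested 5 hr at 37 C, then exposed to compounds for 40 hr at 37 C. Viability read as intracellular ATP by CellTiter-Glo luminescence; AC50 from Hill fits of concentration-response data.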

[5] = Cell Viability - LYMP2-009 (AID 968); details: LYMP2-009 lymphoblastoid cell viability; series mostly up to 92.2 µM; note: nearly all actives have a fitted effect of over 55% in size; note: potency is the fitted concentration of half-maximal effect
[6] = Cell Viability - LYMP2-013 (AID 970); details: LYMP2-013 lymphoblastoid cells viability; series mostly up to 92.2 µM; note: nearly all actives have a fitted effect of over 55% in size; note: potency is the fitted concentration of half-maximal effect
In short: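 Human lymphoblastoid cells, 2500/well, were preincubated 5 hr at 37 C, then treated with compounds for 24 hr at 37 C in complete medium. Intracellular ATP was read by CellTiter-Glo luminescence; AC50 from Hill-equation fits of concentration-response data.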

[7] = Cell Viability - LYMP2-017 (AID 972); details: LYMP2-017 lymphoblastoid cell viability; series mostly up to 92.2 µM; note: nearly all actives have a fitted effect of over 55% in size; note: potency is the fitted concentration of half-maximal effect
In short: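 Human lymphoblastoid cells (2500/well) were seeded in complete medium, held 5 hr at 37 C, then exposed to compounds for 24 hr at 37 C. Intracellular ATP was read by CellTiter-Glo luminescence after 30 min at room temperature, with AC50 values from Hill-equation fits.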

[8] = Cell Viability - LYMP2-019 (AID 973); details: LYMP2-019 lymphoblastoid cell line viability; series mostly up to 92.2 µM; note: nearly all actives have a fitted effect of over 55% in size; note: potency is the fitted concentration of half-maximal effect
In short: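 Human lymphoblastoid cells were seeded at 2500 cells/well, preincubated 5 hr at 37 C, then exposed to compounds for 24 hr at 37 C in complete medium. Intracellular ATP was measured by CellTiter-Glo luminescence; AC50 from Hill fits.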

[9] = Cell Viability - LYMP2-021 (AID 974); details: LYMP2-021 lymphoblastoid cells viability; series mostly up to 92.2 µM; note: potency is the fitted concentration of half-maximal effect
In short: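 Human lymphoblastoid cells (2500/well) were preincubated 5 hr at 37 C, then exposed to compounds for 24 hr at 37 C in complete medium. Intracellular ATP was read by CellTiter-Glo luminescence; AC50 came from Hill-equation fits of concentration-response data.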

[10] = Cell Viability - LYMP2-006 (AID 978); details: LYMP2-006 lymphoblastoid cell viability, qHTS; series mostly up to 92.2 µM; note: nearly all actives have a fitted effect of over 60% in size; note: potency is the fitted concentration of half-maximal effect
In short: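 In this cytotoxicity screen, the human lymphoblastoid line grew in complete medium with test compounds for 24 hr at 37 C. Cellular ATP served as the viability signal.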

[11] = Cell Viability - LYMP2-007 (AID 979); details: LYMP2-007 lymphoblastoid cell viability; series mostly up to 92.2 µM;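 note: cells exposed to compound for 24 h before reading; nearly all actives have a fitted effect of over 60% in size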; note: potency is the fitted concentration of half-maximal effect
In short: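 Human lymphoblastoid cells (2500/well) were plated in complete medium, incubated 5 hr at 37 C, then exposed to compounds for 24 hr at 37 C. Intracellular ATP was read by CellTiter-Glo luminescence after 30 min at room temperature; AC50 from Hill fits.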

[12] = Cell Viability - LYMP2-008 (AID 980); details: LYMP2-008 lymphoblastoid cell viability, qHTS; series mostly up to 92.2 µM; note: nearly all actives have a fitted effect of over 60% in size; note: potency is the fitted concentration of half-maximal effect
In short: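 Human lymphoblastoid cells (2500/well) were plated, held 5 hr at 37 C, then exposed to compounds for 24 hr at 37 C in complete medium. Intracellular ATP was read by CellTiter-Glo luminescence; AC50 from Hill-fitted concentration-response.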

[13] = Cell Viability - LYMP1-002 - Assay at 16 hr (AID 948); details: LYMP1-002 lymphoblastoid cell viability; series mostly up to 92.2 µM; note: potency is the fitted concentration of half-maximal effect
In short: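 In this qHTS, lymphoblastoid LYMP1-002 cells (human) receive compounds for 16 hr at 37 C. Viability is taken from CellTiter-Glo ATP luminescence, and AC50 derives from standard Hill fits.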

[14] = MultiTox-Fluor Cytotoxicity Assay - LYMP1-003 - Dead Cells (AID 961); details: LYMP1-003 lymphoblastoid cells, dead-cell protease fluorescence; series mostly up to 92.2 µM; note: nearly all actives have a fitted effect of over 70% in size; note: potency is the fitted concentration of half-maximal effect
In short: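 LYMP1-003 lymphoblastoid, 2500 cells/well, 5 hr settle then 16 hr cpd at 37 C; MultiTox-Fluor reagent 60 min RT; Ex/Em 485/520 dead-cell signal; norm. DMSO = 0%, 15 uM tetraoctylammonium bromide = 100%; Hill AC50.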

[15] = Cell Viability - LYMP2-004 (AID 966); details: LYMP2-004 lymphoblastoid cell viability, qHTS; series mostly up to 92.2 µM; note: nearly all actives have a fitted effect of over 65% in size; note: potency is the fitted concentration of half-maximal effect
In short: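 Human lymphoblastoid cells (2500/well) in complete medium were treated with compounds for 24 hr at 37 C, then intracellular ATP was measured by CellTiter-Glo luminescence. AC50 values came from Hill-equation fits of concentration-response data.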

[16] = Cell Viability - LYMP2-023 (AID 975); details: LYMP2-023 lymphoblastoid cell viability; series mostly up to 92.2 µM; note: nearly all actives have a fitted effect of over 55% in size; note: potency is the fitted concentration of half-maximal effect
In short: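 Human lymphoblastoid cells (2500/well) were preincubated 5 hr at 37 C, then exposed to compounds for 24 hr at 37 C in complete medium. Cellular ATP was read by CellTiter-Glo luminescence, and AC50 came from Hill-equation fits.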

[17] = Cell Viability - LYMP2-025 (AID 976); details: LYMP2-025 lymphoblastoid cell viability; series mostly up to 92.2 µM; note: potency is the fitted concentration of half-maximal effect
In short: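 Human lymphoblastoid LYMP2-025 cells (2500/well) were pre-incubated 5 hr at 37 C, then treated with compounds for 24 hr at 37 C in complete medium. Viability was read as intracellular ATP by CellTiter-Glo luminescence; AC50 from Hill fits.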

[18] = Cell Viability - LYMP2-002 (AID 977); details: LYMP2-002 lymphoblastoid cell viability, qHTS; series mostly up to 92.2 µM;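 note: compound exposure lasted 24 h at 37 °C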; note: potency is the fitted concentration of half-maximal effect
In short: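 Cytotoxicity is scored as concentration-dependent loss of cellular ATP in a human lymphoblastoid line after 24 hr compound treatment at 37 C. AC50 is obtained by modelling concentration-response data with the Hill equation.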

[19] = target: Pyruvate kinase PKM (Homo sapiens) (UniProt P14618); assay: qHTS Assay for Activators of Human Muscle Pyruvate Kinase (AID 954; active = well fitted curve in the direction sought with a large enough effect, not every such curve was filed as active); details: purified human muscle pyruvate kinase, luciferase-coupled luminescence, 1 h; series mostly up to 57.5 µM
Pyruvate kinase PKM (Homo sapiens), sequence (P14618 whole entry, looked up): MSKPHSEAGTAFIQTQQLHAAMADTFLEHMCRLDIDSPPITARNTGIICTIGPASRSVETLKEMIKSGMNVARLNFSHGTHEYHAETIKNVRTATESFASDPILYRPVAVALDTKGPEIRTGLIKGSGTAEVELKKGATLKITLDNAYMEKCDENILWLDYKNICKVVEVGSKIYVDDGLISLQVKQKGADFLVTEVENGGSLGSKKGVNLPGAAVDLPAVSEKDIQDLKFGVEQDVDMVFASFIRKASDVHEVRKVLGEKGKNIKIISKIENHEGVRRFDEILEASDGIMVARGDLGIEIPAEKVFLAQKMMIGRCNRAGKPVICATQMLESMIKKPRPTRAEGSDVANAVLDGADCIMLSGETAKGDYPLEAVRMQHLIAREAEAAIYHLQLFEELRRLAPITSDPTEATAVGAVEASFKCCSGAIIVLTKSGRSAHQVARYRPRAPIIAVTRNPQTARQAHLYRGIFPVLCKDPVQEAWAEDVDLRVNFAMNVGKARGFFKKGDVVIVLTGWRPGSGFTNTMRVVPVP
In short: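 Reaction: 0.1 nM purified PKM2 with 0.5 mM phosphoenolpyruvate and 0.1 mM ADP, room temperature, 1 h. Readout: luciferase-based ATP luminescence after stop reagent. Activators judged against a 0.3 nM enzyme column.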

[20] = Cell Viability - LYMP2-005 (AID 967); details: LYMP2-005 lymphoblastoid cell viability; series mostly up to 92.2 µM; note: potency is the fitted concentration of half-maximal effect
In short: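 Luciferase-based ATP quantitation served as the viability measure in human lymphoblastoid LYMP2-005 cells exposed to test compounds for 24 h at 37 C in complete culture medium. Potency (AC50) was obtained by fitting concentration-response curves with the Hill equation.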

Compound	Potency [1]	Potency [2]	Potency [3]	Potency [4]	Potency [5]	Potency [6]	Potency [7]	Potency [8]	Potency [9]	Potency [10]	Potency [11]	Potency [12]	Potency [13]	Potency [14]	Potency [15]	Potency [16]	Potency [17]	Potency [18]	outcome [19]	Potency [20]
CC(C)(C)c1ccc(O)c(O)c1	inactive	inactive	inactive	25.1 µM (active)	39.8 µM (active)	39.8 µM (active)	39.8 µM (active)	39.8 µM (active)	31.6 µM (active)	50.1 µM (active)	39.8 µM (active)	50.1 µM (active)								
Nc1c2ccccc2nc2ccccc12	7.94 µM (active)	inactive	25.1 µM (active)	20 µM (active)	10 µM (active)	12.6 µM (active)	15.8 µM (active)	10 µM (active)	12.6 µM (active)	20 µM (active)	15.8 µM (active)	12.6 µM (active)	15.8 µM (active)	15.8 µM (active)	12.6 µM (active)	12.6 µM (active)	12.6 µM (active)	7.94 µM (active)		
O=[N+]([O-])c1ccc(-c2nc(-c3ccc(F)cc3)c(-c3ccncc3)[nH]2)cc1																			inactive	
c1ccc2occc2c1	inactive	inactive	inactive	inactive	inactive	inactive	inactive	inactive	inactive	inactive	inactive	inactive	inactive	inactive	inactive	inactive	inactive	inactive		inactive
C[N+](C)(C)CCO																			inactive	
Nc1cccc2c(N)cccc12	inactive	inactive	inactive	inactive	inactive	inactive	inactive	inactive	inactive	inactive	inactive	inactive	inactive	inactive	inactive	inactive	inactive	inactive		inactive
CC(C)(c1ccc(O)cc1)c1ccc(O)cc1	inactive	inactive	inactive	inactive	inactive	inactive	inactive	inactive	inactive	inactive	inactive	inactive	inactive	inactive	inactive	inactive	inactive	inactive		inactive
Brc1ccccc1-c1ccccc1	inactive	inactive	inactive	inactive	inactive	inactive	inactive	inactive	inactive	inactive	inactive	inactive	inactive	inactive	inactive	inactive	inactive	inactive		inactive
Brc1ccc([C@H]2CN3CCSC3=N2)cc1																			inactive	
CC(C)C(C)(C)C(C)(C)C(C)(C)S		inactive	inactive	inactive	inactive	inactive	inactive	inactive	inactive	inactive	inactive	inactive	inactive	inactive	inactive	inactive	inactive	inactive		
NC(N)=NCCCCN=C(N)N																			inactive	
Cc1ccc(O)cc1		inactive	inactive	inactive	inactive	inactive	inactive	inactive	inactive	inactive	inactive	inactive	inactive	inactive	inactive	inactive	inactive	inactive		inactive
CCCCC(CC)COC(=O)c1ccccc1C(=O)O (stereo not given)	inactive	inactive	inactive	inactive	inactive	inactive	inactive	inactive	inactive	inactive	inactive	inactive	inactive	inactive	inactive	inactive	inactive	inactive		inactive
OCc1c[nH]c2ccccc12	inactive	inactive	inactive	inactive	inactive	inactive	inactive	inactive	inactive	inactive	inactive	inactive	inactive	inactive	inactive	inactive	inactive	inactive		inactive
Cn1cnc2c(NCc3ccccc3)nc(NCCO)nc21																			inactive	
CN(C)c1cc2c(Nc3ccc4c(cnn4Cc4ccccc4)c3)ncnc2cn1																			inactive	
Oc1ccccc1	inactive	inactive	inactive	inactive	inactive	inactive	inactive	inactive	inactive	inactive	inactive	inactive	inactive	inactive	inactive	inactive	inactive	inactive		inactive
O=C1NC(c2cccc([N+](=O)[O-])c2)=CCN1c1ccccc1O																			inactive	
COc1ccccc1N1CCN(CCN2C(=O)CC3(CCCC3)CC2=O)CC1																			inactive	
Nc1ccc(O)cc1	31.6 µM (active)		50.1 µM (active)	39.8 µM (active)	31.6 µM (active)	50.1 µM (active)	39.8 µM (active)	39.8 µM (active)	31.6 µM (active)	50.1 µM (active)	31.6 µM (active)	39.8 µM (active)	50.1 µM (active)	50.1 µM (active)	25.1 µM (active)	50.1 µM (active)		39.8 µM (active)		25.1 µM (active)
COc1cc(C=O)ccc1O	inactive	inactive	inactive	inactive	inactive	inactive	inactive	inactive	inactive	inactive	inactive	inactive	inactive	inactive	inactive	inactive	inactive	inactive		inactive
CC(=O)OC/C=C(C)/C=C/C=C(C)/C=C/C1=C(C)CCCC1(C)C	inactive	inactive	inactive				50.1 µM (active)						inactive	inactive			inactive			
CCCCCCCCCCCCCCCC[n+]1ccccc1	10 µM (active)	31.6 µM (active)	20 µM (active)	10 µM (active)	15.8 µM (active)	25.1 µM (active)	25.1 µM (active)	20 µM (active)	25.1 µM (active)	12.6 µM (active)	12.6 µM (active)	15.8 µM (active)	25.1 µM (active)			39.8 µM (active)	39.8 µM (active)	15.8 µM (active)		15.8 µM (active)
O=C(Oc1ccccc1)c1ccccc1O	inactive	inactive	inactive	inactive	inactive	inactive	inactive	inactive	inactive	inactive	inactive	inactive	inactive	inactive	inactive	inactive	inactive	inactive		inactive
O=C(NO)c1ccccc1	inactive	inactive	inactive	inactive	inactive	inactive	inactive	inactive	inactive	inactive	inactive	inactive	inactive	inactive	inactive	inactive	inactive	inactive		inactive
O=C(c1ccccc1)c1ccccc1	inactive	inactive	inactive	inactive	inactive	inactive	inactive	inactive	inactive	inactive	inactive	inactive	inactive	inactive	inactive	inactive	inactive	inactive		inactive
C1=CC2C3C=CC(C3)C2C1 (stereo not given)	inactive	inactive	inactive	inactive	inactive	inactive	inactive	inactive	inactive	inactive	inactive	inactive	inactive	inactive		inactive	inactive	inactive		inactive
Cc1cc(C(C)(C)C)c(O)c(C(C)(C)C)c1		inactive	inactive	inactive	inactive	inactive	inactive	inactive	inactive	inactive	inactive	inactive	inactive	inactive	inactive	inactive	inactive	inactive		inactive
CCCC(=O)c1cc(O)c(O)cc1O	inactive	inactive	inactive		inactive	inactive		inactive	inactive	inactive		inactive	inactive	inactive		inactive	inactive	inactive		inactive
CC(C)N(CCC(=O)c1ccc2ccccc2c1)Cc1ccccc1																			inactive	
